Values joined by “and” are separate entries in the source; they are usually repeats but may differ in a detail not shown here. Equal entries are not always repeated. Results filed as inconclusive are left out. A call without a number means that no potency is given here. Active and inactive are the calls of the source. The call rests on the fitted dose curve; in most records, active means well fitted cell-killing curve with a large enough effect in the repeat runs; inconclusive means weak or mixed curves, or effect the other way; inactive means flat fitted curve, though single readings scatter.

This note sets out measurements from PubChem BioAssay (Tox21).
Potency means the concentration at half of the fitted maximal effect.

The test in a line: qHTS RealTime-Glo MT Cell Viability Assay in HEK293 cells - 8 hour (AID 1224887). Further: nearly all actives have a fitted effect of over 50% in size. On activity change, negative = cytotoxicity: top concentration of the series differs between compounds. The settings on record: RealTime-Glo luminescence; series mostly up to 76.8 µM; activity change, negative = cytotoxicity: at the top concentration. A digest of the protocol:
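HEK293 + NanoLuc + prosubstrate, 600 cells/well; 5 h, 37 C/5% CO2; compound 23 nL in DMSO by pintool; 37 C; luminescence read at 0, 8, 16, 24, 32 and 40 h time points.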
Consider `CC(C)=CC1C(C(=O)OCc2cccc(Oc3ccccc3)c2)C1(C)C` (configuration not stated), for which the Potency result is “inactive”.
For the compound `CNC(=O)Oc1cccc2c1OC(C)(C)C2`, the Potency entry is “inactive”.
On the same count and under the same terms, under `CN(C)c1ccccc1` stands “inactive”; under `Cc1ccc([N+](=O)[O-])cc1`, “inactive”; under `CSc1nc(NC(C)C)nc(NC(C)C)n1`, “inactive”.
In the case of `CNC(=O)CSP(=S)(OC)OC`, the Potency result was “inactive”.
The same measure, in the same setting: under `CCCCCCCCCc1ccc(O)cc1` stands 6.99 µM (active) and 4.36 µM (active); under `C[N+](C)(C)CC(=O)O`, “inactive”.
Take `Oc1ccc(Cl)cc1Cc1ccccc1`: the Potency was 21.9 µM (active) and 26.3 µM (active) and 21.3 µM (active).
Still for that read-out and setting: under `CS(=O)(=O)NC(=O)c1cc(Oc2ccc(C(F)(F)F)cc2Cl)ccc1[N+](=O)[O-]` stands “inactive”.
On the same count and under the same terms, under `NC(=O)CN1CCCC1=O` stands “inactive”; under `CC1(C)C(C(=O)OC(C#N)c2cccc(Oc3ccccc3)c2)C1(C)C` (configuration not stated), “inactive”.
On the same count and under the same terms, under `O=P(OCCCl)(OCCCl)OCCCl` stands “inactive”; under `OCCOCCO`, “inactive”; under `O=C(O)c1nn(Cc2ccc(Cl)cc2Cl)c2ccccc12`, “inactive”.
For the compound `O=C1CCCO1`, the Potency result was “inactive”.
Still for that read-out and setting: under `CC(C)(C#N)N=NC(C)(C)C#N` stands “inactive”; under `CCOP(=S)(OCC)SCn1c(=O)oc2cc(Cl)ccc21`, 26.3 µM (active) and 15.5 µM (active); under `CCCCCCCCCC(CC)c1ccc(S(=O)(=O)O)cc1` (configuration not stated), “inactive”.
With `ClC(Cl)(Cl)Br`, the Potency result was “inactive”.
Still for that read-out and setting: under `CCCCOC(=O)COC(=O)c1ccccc1C(=O)OCCCC` stands “inactive”; under `Nc1ccc2ccccc2c1`, “inactive”.
As for `Cn1c(-c2ccccc2)cc(-c2ccccc2)[n+]1C`, the “activity change, negative = cytotoxicity” value was -25.8% (inactive).
In the case of `ClCC(Cl)CCl`, the Potency result is “inactive”.
On to `CCOP(=O)(OCC)OCC`, for which the Potency result was “inactive”.
As for `C[C@]12CCC(=O)C=C1CC[C@@H]1[C@@H]2CC[C@@]2(C)[C@H]1CC[C@]2(C)O`, the “activity change, negative = cytotoxicity” value was -15.3% [at 35.3 µM] (inactive).
In the case of `CC(C)(c1ccccc1)c1ccc(O)cc1`, the Potency was 48.6 µM (active) and 34.7 µM (active).
As to `N#Cc1nn(-c2c(Cl)cc(C(F)(F)F)cc2Cl)c(N)c1S(=O)C(F)(F)F` (configuration not stated), the Potency is 19.6 µM (active).
For `COc1ccc(CO)cc1`, the Potency entry is “inactive”.
Same read-out and setting: under `ClCc1ccccn1` stands “inactive”.
For `CC(C)=CC1C(C(=O)OCN2C(=O)C3=C(CCCC3)C2=O)C1(C)C` (configuration not stated), the “activity change, negative = cytotoxicity” value was -26.1% [at 35.3 µM] (inactive).
Consider `COP(=S)(OC)Oc1ccc(S(=O)(=O)N(C)C)cc1`, for which the Potency entry was “inactive”.
Same read-out and setting: under `N#CCCCCC#N` stands “inactive”.
For the compound `COC(=O)Nc1nc2ccccc2[nH]1`, the Potency result is “inactive”.
The same measure, in the same setting: under `C[C@]12CC[C@H]3[C@@H](CCC4=CC(=O)CC[C@@H]43)[C@@H]1CC[C@@H]2O` stands “inactive”; under `O=[N+]([O-])c1ccc(Cl)c([N+](=O)[O-])c1`, 14 µM (active) and 17.4 µM (active).
Turning to `Oc1ccc(Cl)cc1Cl`, the “activity change, negative = cytotoxicity” value is 1.47% (inactive).
